Measured values reported in PubChem BioAssay (NCATS).
Records with an inconclusive call do not appear. Active and inactive are the calls of the source. Unless noted, calls follow the shape of the dose curve; as a rule, active = well fitted curve in the direction sought with a large enough effect; inconclusive = small, poorly fitted or top-dose-only effect, or another doubt; inactive = no such curve, though single readings can be large; an effect the other way counts as inactive or inconclusive.

How the values were obtained:
[1] = A High-Content qHTS Against Drug Library for the Identification of Small Molecules that Inhibit DYT1 Early Onset Primary Dystonia-Associated Cell Pathology (AID 1645839; calls by dose curve; also: series mostly up to about 46 µM)
Procedure, shortened: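 Flp-In T-REx 293 cells with tetracycline-inducible EGFP-delE hTOR1A (WT EGFP-hTOR1A as reference), 800 cells/well; compound added with tetracycline, 48 h at 37 C. Fixed, permeabilized cells imaged; %pathology (punctate TorsinA) primary, cell count counterscreen.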

[2] = biological target: Cytochrome P450 2D6 (Homo sapiens) (UniProt P10635); test: Cytochrome P450 family 2 subfamily D member 6 (CYP2D6) small molecule antagonists: luciferase biochemical (cell-free) qHTS assay (AID 1645840; active = well fitted curve in the direction sought with a large enough effect in the repeat runs; an effect the other way counts as inactive or inconclusive; also: series mostly up to about 57 µM; % is scaled to controls: 0 for no effect and ±100 for the full control effect; nearly all actives have a fitted effect of over 55% in size)
Procedure, shortened: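 P450-Glo luminescent screen: recombinant CYP2D6 enzyme–proluciferin substrate mix preincubated with compound 10 min at room temperature, then NADPH regeneration added for 1 h at room temperature. Detection reagent added for 20 min; luciferin light read as relative luminescence units.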

[3] = biological target: Cytochrome P450 2C9 (Homo sapiens) (UniProt P11712); test: Cytochrome P450 family 2 subfamily C member 9 (CYP2C9) small molecule antagonists: luciferase biochemical (cell-free) qHTS assay (AID 1645842; active = well fitted curve in the direction sought with a large enough effect in the repeat runs; an effect the other way counts as inactive or inconclusive; also: series mostly up to about 57 µM; % is scaled to controls: 0 for no effect and ±100 for the full control effect; nearly all actives have a fitted effect of over 55% in size)
Procedure, shortened: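 Luminescence, after 20 min with luciferin detection reagent, reflected CYP2C9 turnover during a 1 h NADPH-driven reaction at 37C. Enzyme-substrate mix contained 0.4% bovine serum albumin and was preincubated with compound 10 min at room temperature.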

[4] = Primary qHTS for inhibitors of nuclear receptor binding SET domain protein 2 (NSD2) in an isogenic RCH-ACV NSD2 p.E1099K mutant (9B) (AID 1645876); also: nearly all actives have a fitted effect of over 70% in size
[5] = Primary qHTS for inhibitors of nuclear receptor binding SET domain protein 2 (NSD2) in an RCH-ACV wild type WT cells (2C) (AID 1645877); also: nearly all actives have a fitted effect of over 70% in size; as to activity change, negative = cell killing: % is scaled to controls: 0 for no effect and ±100 for the full control effect
[6] = NCATS anti-infectives library activity on HEK293 viability as a counter-qHTS vs the C. elegans viability qHTS (AID 1745854); also: % is scaled to controls: 0 for no effect and ±100 for the full control effect
Procedure, shortened: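 HEK293 cells, 1500 per well, exposed 24 hr at 37C in 5% CO2 to compounds in a 1:5 titration, up to 41.7 uM final. Viability read as CellTiter-Glo luminescence after 10 min at room temperature.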

Cytochrome P450 2D6 (Homo sapiens), sequence (P10635 whole entry, looked up): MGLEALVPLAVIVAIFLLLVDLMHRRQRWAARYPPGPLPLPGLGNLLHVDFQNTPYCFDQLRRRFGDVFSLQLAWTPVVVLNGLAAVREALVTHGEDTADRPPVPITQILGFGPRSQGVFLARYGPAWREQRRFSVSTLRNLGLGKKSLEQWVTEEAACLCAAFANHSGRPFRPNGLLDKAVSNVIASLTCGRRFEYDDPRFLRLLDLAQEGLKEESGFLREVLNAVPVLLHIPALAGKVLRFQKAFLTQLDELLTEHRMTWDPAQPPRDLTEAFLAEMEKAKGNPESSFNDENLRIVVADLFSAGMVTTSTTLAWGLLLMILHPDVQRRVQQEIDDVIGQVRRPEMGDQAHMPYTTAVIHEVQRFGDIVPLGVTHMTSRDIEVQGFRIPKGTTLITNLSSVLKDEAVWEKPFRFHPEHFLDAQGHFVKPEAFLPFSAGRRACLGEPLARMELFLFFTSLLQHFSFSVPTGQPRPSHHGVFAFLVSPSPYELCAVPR
Cytochrome P450 2C9 (Homo sapiens), sequence (P11712 whole entry, looked up): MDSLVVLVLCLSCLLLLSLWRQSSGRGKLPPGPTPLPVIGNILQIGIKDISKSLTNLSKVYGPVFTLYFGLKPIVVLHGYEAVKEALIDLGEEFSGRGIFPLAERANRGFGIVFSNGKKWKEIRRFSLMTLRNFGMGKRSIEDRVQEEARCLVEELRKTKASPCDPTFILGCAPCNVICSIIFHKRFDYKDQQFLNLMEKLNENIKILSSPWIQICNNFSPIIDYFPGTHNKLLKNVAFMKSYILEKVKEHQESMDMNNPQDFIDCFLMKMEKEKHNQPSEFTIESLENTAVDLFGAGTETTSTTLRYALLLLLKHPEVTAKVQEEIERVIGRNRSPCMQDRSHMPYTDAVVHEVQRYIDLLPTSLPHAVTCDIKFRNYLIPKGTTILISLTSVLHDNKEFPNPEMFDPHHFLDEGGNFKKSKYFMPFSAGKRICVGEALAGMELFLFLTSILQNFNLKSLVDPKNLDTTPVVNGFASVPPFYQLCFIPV

CCCCCCCCCCC(CO)CCCCCCCC (stereo not drawn)
inactive: Potency [1] | Potency [2] | Potency [3] | Potency [4] | Potency [5]

CC(=O)N[C@H]1[C@H]([C@H](O)[C@H](O)CO)OC(C(=O)O)=C[C@@H]1N=C(N)N
inactive: Potency [1] | Potency [2] | Potency [3] | Potency [4] | Potency [5] | outcome [6]

NC(N)=NCCN1CCCCCCC1
inactive: % pathology change, negative = correction [1] -4.73% [at 0.369 µM] | outcome [4] inactive [at 0.588 µM] | activity change, negative = cell killing [5] 1.99% [at 0.588 µM]

CCC(C)(CN(C)C)OC(=O)c1ccccc1 (stereo not drawn)
inactive: Potency [1] | Potency [4]

CCCNC(C)C(=O)Nc1c(C)csc1C(=O)OC (stereo not drawn)
inactive: Potency [1] | Potency [3] | Potency [4] | Potency [5]

COc1ccc(O)cc1
inactive: Potency [2] | Potency [3]

C1CCN2C[C@@H]3C[C@@H](CN4CCCC[C@@H]34)[C@H]2C1
inactive: Potency [1] | Potency [4] | Potency [5]

CN[C@@H]1[C@@H](O)[C@@H](O[C@@H]2[C@H](O)[C@H](O[C@H]3OC(CN)=CC[C@H]3N)[C@@H](N)C[C@H]2N)OCC1(C)O (stereo partly drawn)
inactive: Potency [1] | Potency [4] | Potency [5]

O=C(O)CCCCC1CCSS1 (stereo not drawn)
inactive: Potency [1] | Potency [2] | Potency [3] | Potency [4] | Potency [5] | outcome [6]

CC(O)CCCCn1c(=O)c2c(ncn2C)n(C)c1=O (stereo not drawn)
inactive: Potency [1] | Potency [3] | Potency [4]

NC(=O)CC[C@@H](N)C(=O)O
inactive: Potency [1] | Potency [3] | Potency [4] | Potency [5]

CC(C)NC[C@@H](O)COc1ccc(CC(N)=O)cc1
inactive: Potency [1] | Potency [4] | Potency [5]

CC(=O)N(CC(O)CO)c1c(I)c(C(=O)NCC(O)CO)c(I)c(C(=O)NCC(O)CO)c1I (stereo not drawn)
inactive: Potency [1] | Potency [2] | Potency [4] | Potency [5]
